For test [1], the system named is Human papillomavirus type 1a protein E7 (residues 44-93). Kind of test: small molecules binding HPV E7 44-93 – biochemical, small-molecule microarray, residues 44-93, 635 nm fluorescence, primary screen (AID 1108).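 Also: E7 fragment applied at 1 µg/mL in TBST for 1 h at 4 C; score combines spot fluorescence with its signal to noise ratio.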 The conditions noted are these: fluorescence 635 nm, higher = more signal.
Test [2] can be described thus: hepatitis C replication reporter changes, two-sided – Huh7 cells, luciferase reporter, HCV replication inhibitor project, primary screen (AID 1109).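 Also: huh7 hepatoma cells harbouring a luciferase neomycin HCV replicon reporter; luciferase luminescence as measure of HCV replicon replication; test concentration not given here.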 The conditions noted are these: Huh7 HCV replicon luciferase reporter, 48 h; higher = more signal. Background: In a reporter assay the amount or activity of a reporter protein is the signal.
Test [3] has as its target Left-right determination factor 2 (Homo sapiens) (UniProt O00292). Put plainly: small molecules binding LEFTY2 protein – biochemical, small-molecule microarray, 635 nm fluorescence scan, primary screen (AID 1110). The conditions noted are these: higher = more signal.
In test [4] the target is Calmodulin-1 (Homo sapiens) (UniProt P0DP23). Kind of test: small molecules binding calmodulin-1 with EGTA – biochemical, small-molecule microarray, Cy5-labelled CALM1, profiling panel (AID 1111).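 Also: labelled calmodulin applied in Tris saline Tween buffer holding calcium plus EGTA and DTT.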 The conditions noted are these: Cy5-CALM1 binding fluorescence, higher = more signal.
Test [5] has the same target. Kind of test: small molecules binding Ca-loaded calmodulin-1 – biochemical, small-molecule microarray, Cy5-labelled CALM1, plus calcium, artefact control for SMM control-protein annotation, profiling panel (AID 1112).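 Also: score merges spot fluorescence with signal to noise from triplicate slides.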 The conditions noted are these: Cy5-CALM1 binding fluorescence, higher = more signal.
The nature of test [6]: probe aWnt5a binding to arrayed compounds – biochemical, biotinylated probe, 635/667 nm fluorescence, primary screen (AID 1113).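 Also: score merges 667 nm fluorescence intensity with signal-to-noise per printed feature.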 The conditions noted are these: small-molecule microarray, higher = more signal.
Test [7] is described as follows: probe aShh binding to arrayed compounds – biochemical, biotinylated probe, 635/667 nm fluorescence, primary screen (AID 1114).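 Also: probe is biotin-labelled aShh protein from a stem cell growth factor screen; measures binding of labelled protein to compounds printed on the slide; score merges feature fluorescence at 667 nm with signal-to-noise.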 The conditions noted are these: small-molecule microarray, higher = more signal.
The nature of test [8]: probe aNog binding to arrayed compounds – biochemical, biotinylated probe, 635/667 nm fluorescence, primary screen (AID 1115).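 Also: probe is biotinylated aNog protein used at 0.15 µg/mL for 1 h at 4 C; z-score combines 667 nm fluorescence of each spot with its signal to noise.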 The conditions noted are these: small-molecule microarray, higher = more signal.
Test [9] has as its target Torsin-1A-interacting protein 1 (Homo sapiens) (UniProt Q5JTV8). Kind of test: compound microarray binding of lysate hLAP1 – cell lysate, small-molecule microarray, COS7 lysate, 635/667 nm fluorescence, primary screen (AID 1116). The conditions noted are these: 635 nm fluorescence, higher = more signal.
For test [10], the target named is Alpha-bungarotoxin (Bungarus multicinctus) (UniProt P60615). Put plainly: compounds binding labelled alpha-BTX control protein – biochemical, small-molecule microarray, Alexa647 label, 635/667 nm fluorescence, artefact control for SMM control protein annotation, profiling panel (AID 1117). The conditions noted are these: alpha-BTX-A647 binding fluorescence, higher = more signal.
Alpha-bungarotoxin (Bungarus multicinctus), sequence (P60615 whole entry, looked up): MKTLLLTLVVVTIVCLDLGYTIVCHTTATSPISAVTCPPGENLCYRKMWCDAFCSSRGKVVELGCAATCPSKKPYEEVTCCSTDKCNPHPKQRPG

Test [11] addresses Albumin (Bos taurus) (UniProt P02769). Kind of test: compounds binding labelled BSA control protein – biochemical, small-molecule microarray, Alexa647 label, 635/667 nm fluorescence, artefact control for SMM control protein annotation, profiling panel (AID 1118).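 Also: score merges 667 nm emission intensity and signal-to-noise per printed compound spot.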 The conditions noted are these: BSA-A647 binding, fluorescence 635 nm, higher = more signal.
Test [12] in a line: probe aXIP binding to arrayed compounds – biochemical, NeuroSMM set, 635/667 nm fluorescence, primary screen (AID 1119).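 Also: probe is the protein aXip251-270 applied at 1 µg/mL to compound-printed slides; binding of probe to printed compounds measured as 667 nm fluorescence plus signal to noise.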 The conditions noted are these: small-molecule microarray, higher = more signal, called active from +8 up or from −8 down.
Test [13] can be described thus: probe aNOTCH3 binding on compound microarray – biochemical, small-molecule microarray, 635/667 nm fluorescence, primary screen (AID 1120).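 Also: probe is a biotin-tagged antibody raised against NOTCH3 rather than NOTCH3 protein; score merges spot fluorescence near 667 nm with spot signal to noise.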 The conditions noted are these: higher = more signal.
Test [14] in a line: probe aNOTCH2 binding on compound microarray – biochemical, small-molecule microarray, 635/667 nm fluorescence, primary screen (AID 1121).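 Also: score merges feature fluorescence read at 667 nm with its signal to noise.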 The conditions noted are these: higher = more signal.
Test [15] has as its target Carbonic anhydrase 2 (Homo sapiens) (UniProt P00918). Put plainly: compounds binding carbonic anhydrase 2 – biochemical, small-molecule microarray, Alexa647-labelled CAII, profiling panel (AID 1122). The conditions noted are these: CAII-A647 binding fluorescence, higher = more signal.
Test [16] can be described thus: COS7 lysate on small-molecule microarray, probe aHis, 635 nm (AID 1123).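 Also: z-score combines 667nm fluorescence intensity with signal-to-noise per printed compound spot.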 The conditions noted are these: COS7 cell lysate, fluorescence, higher = more signal.
Test [17] in a line: probe aLAP1 signal on lysate-treated microarray – cell lysate, small-molecule microarray, COS7 lysate, primary screen (AID 1124).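 Also: lysate comes from COS7 cells expressing LAP1 and is applied at 0.3 µg/mL; score merges spot fluorescence near 667 nm with signal-to-noise over triplicate slides.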 The conditions noted are these: probe aLAP1, fluorescence, higher = more signal.
Test [18] has as its system Sam68 (KHDRBS1). Kind of test: compounds binding KHDRBS1 protein – biochemical, small-molecule microarray, 635 nm fluorescence, primary screen (AID 1125).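 Also: score merges 667 nm channel intensity with signal to noise over triplicate slides.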 The conditions noted are these: higher = more signal.
The subject of test [19] is Chordin-like protein 2 (CHRDL2). Kind of test: compounds binding chordin-like 2 – biochemical, small-molecule microarray, 635 nm fluorescence, primary screen (AID 1126).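 Also: printed compound slides probed with Chrdl2 protein at 4 µg/mL for 1 h at 4 C; score merges 667 nm emission intensity with signal to noise over three replicate slides.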 The conditions noted are these: fluorescence 635 nm, higher = more signal.
Test [20] addresses Concanavalin-A (Canavalia ensiformis) (UniProt P02866). Put plainly: compounds binding concanavalin A lectin – biochemical, small-molecule microarray, Alexa647 label, 635 nm, artefact control for SMM control protein annotation, primary screen (AID 1127).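 Also: z combines 667 nm emission intensity with signal-to-noise across three replicate slides.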 The conditions noted are these: ConA-A647 binding fluorescence, higher = more signal.

Values joined by “and” are separate entries in the source; they are usually repeats but may differ in a detail not shown here. Equal entries are not always repeated. Active and inactive are the calls of the source.

Left-right determination factor 2 (Homo sapiens), sequence (O00292 whole entry, looked up): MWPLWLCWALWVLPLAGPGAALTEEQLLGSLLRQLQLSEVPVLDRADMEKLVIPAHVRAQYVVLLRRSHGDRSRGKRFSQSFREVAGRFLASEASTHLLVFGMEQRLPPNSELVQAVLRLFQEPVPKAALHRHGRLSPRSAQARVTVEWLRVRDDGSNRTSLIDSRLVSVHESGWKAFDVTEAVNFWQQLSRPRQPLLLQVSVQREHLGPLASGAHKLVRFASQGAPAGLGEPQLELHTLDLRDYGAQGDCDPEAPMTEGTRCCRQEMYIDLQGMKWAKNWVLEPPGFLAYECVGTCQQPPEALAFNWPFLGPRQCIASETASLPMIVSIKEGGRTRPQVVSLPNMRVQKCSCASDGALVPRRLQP
Torsin-1A-interacting protein 1 (Homo sapiens), sequence (Q5JTV8 whole entry, looked up): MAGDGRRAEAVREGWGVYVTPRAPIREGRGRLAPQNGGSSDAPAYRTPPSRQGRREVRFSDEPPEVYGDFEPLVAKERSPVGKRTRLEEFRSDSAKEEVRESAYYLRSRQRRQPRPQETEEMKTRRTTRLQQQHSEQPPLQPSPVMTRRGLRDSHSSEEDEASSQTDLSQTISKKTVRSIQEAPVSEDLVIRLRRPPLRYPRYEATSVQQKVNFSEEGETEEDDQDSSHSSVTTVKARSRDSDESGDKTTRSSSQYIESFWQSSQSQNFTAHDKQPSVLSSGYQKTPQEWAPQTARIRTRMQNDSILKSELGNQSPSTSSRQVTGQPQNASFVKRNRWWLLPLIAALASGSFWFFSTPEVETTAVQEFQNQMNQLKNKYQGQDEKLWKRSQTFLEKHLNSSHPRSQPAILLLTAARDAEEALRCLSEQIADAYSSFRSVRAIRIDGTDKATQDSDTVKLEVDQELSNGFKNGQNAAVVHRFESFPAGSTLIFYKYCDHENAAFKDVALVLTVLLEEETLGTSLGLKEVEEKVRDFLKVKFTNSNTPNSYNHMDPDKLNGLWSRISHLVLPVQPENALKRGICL
Albumin (Bos taurus), sequence (P02769 whole entry, looked up): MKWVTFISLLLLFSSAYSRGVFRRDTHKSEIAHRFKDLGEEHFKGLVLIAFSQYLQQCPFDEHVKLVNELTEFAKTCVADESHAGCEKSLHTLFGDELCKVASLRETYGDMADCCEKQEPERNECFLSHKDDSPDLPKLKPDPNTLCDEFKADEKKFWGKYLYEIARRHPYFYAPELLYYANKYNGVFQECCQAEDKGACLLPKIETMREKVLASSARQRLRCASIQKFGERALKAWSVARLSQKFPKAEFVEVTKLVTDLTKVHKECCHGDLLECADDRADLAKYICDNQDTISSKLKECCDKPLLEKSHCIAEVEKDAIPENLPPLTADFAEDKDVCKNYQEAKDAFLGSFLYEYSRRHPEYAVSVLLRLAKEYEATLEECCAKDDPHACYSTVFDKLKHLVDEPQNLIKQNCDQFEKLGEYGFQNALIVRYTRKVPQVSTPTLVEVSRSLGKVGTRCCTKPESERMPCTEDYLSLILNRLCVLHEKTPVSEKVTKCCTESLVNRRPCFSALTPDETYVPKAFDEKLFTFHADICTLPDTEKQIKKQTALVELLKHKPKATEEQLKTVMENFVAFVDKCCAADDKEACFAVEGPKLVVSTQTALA
Concanavalin-A (Canavalia ensiformis), sequence (P02866 whole entry, looked up): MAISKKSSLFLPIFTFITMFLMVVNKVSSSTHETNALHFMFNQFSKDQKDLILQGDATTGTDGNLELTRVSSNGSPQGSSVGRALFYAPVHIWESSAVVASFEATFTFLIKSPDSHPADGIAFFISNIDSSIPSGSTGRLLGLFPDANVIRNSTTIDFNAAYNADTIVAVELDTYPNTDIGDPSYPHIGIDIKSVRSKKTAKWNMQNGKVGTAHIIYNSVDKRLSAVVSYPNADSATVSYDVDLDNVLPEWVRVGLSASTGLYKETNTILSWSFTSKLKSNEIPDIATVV

With `C=CCN(CCCCC)C(=O)C(c1cccs1)N(C(=O)/C=C\C(=O)O)c1c(Cl)cccc1CO` (stereo not given), the composite z-score in test [1] is -0.961 and -1.88; in [3] it was -3.1 and -0.775; in test [4], -0.332 and -1.06; in test [5], 0.782 and -0.54; in test [6], -0.228 and -0.348; in [7] it was -0.138 and -0.291. The composite z-score in test [8] was 0.509 and -0.369; in test [9], 2.83 and -1.08; in test [10] it was -2.56 and -0.725; in [11] it was -0.678 and -0.603; in [13] it was -0.533 and -0.396; in [14], -0.057 and -0.187. The composite z-score was 0.91 and 0.768 in test [15]; -0.774 and -0.96 in test [16]; 1.62 and -0.0008 in [17]; -1.09 and -1.41 in test [18]; -2.67 and -1.87 in [19]; -0.906 and -1.52 in test [20]. In [2], the z-score was -0.651 and -0.698. The composite Z-score in [12] is -0.798 (inactive) and 0.414 (inactive).

As for `CCOC(=O)C[C@H]1[C@H](OC(=O)c2ccccc2-c2ccccc2)[C@@H](NC(=O)Cc2ccc(OC)cc2)c2cc(OCCCO)ccc2N1C(=O)c1ccc2ccccc2n1`, the composite z-score in [1] is 0.005 and 0.188; in test [3] it was 0.417 and 0.0866; in [4], 0.174 and 1.45; in test [5], 0.141 and 0.318; in test [6], 0.0031 and 0.0512; in test [7], -0.0681 and -0.0146. The composite z-score in test [8] was 0.0926 and -0.111; in test [9] it was 0.032 and 0.747; in [10] it was 0.572 and 0.924; in test [11], 0.0759 and 0.46; in test [13] it was -0.0347 and -0.0608; in test [14] it was -0.14 and 0.0777. In addition, the composite z-score is -0.156 and 0.0959 in test [15]; 0.411 and 1.57 in test [16]; -0.264 and 0.286 in test [17]; -0.636 and 0.641 in test [18]; -0.0194 and -0.181 in [19]; 0.0022 and 0.662 in test [20]. Also, the z-score in [2] is -1.38 and -0.367. For the same compound, in test [12], the composite Z-score is -0.252 (inactive) and -0.128 (inactive).

Take `COC(=O)[C@@]1(Cc2ccccc2)[C@H]2c3cc(C(=O)N(C)C)n(Cc4ccc(C)c(F)c4F)c3C[C@H]2CN1C(=O)c1ccccc1`: the composite z-score in test [1] was 1.41 and 1.38; in test [3] it was -0.301 and 0.288; in test [4], 1.46 and 2.22; in [5], 0.818 and 1.11; in test [6], 0.208 and 0.822; in test [7] it was 1.91 and -0.279. In addition, the composite z-score in test [8] is 0.782 and 0.365; in [9], 2.24 and 0.536; in test [10] it was 0.226 and 1.1; in [11] it was 0.821 and 0.859; in [13], 0.141 and 1.27; in [14], 0.106 and -0.0977. The composite z-score in test [15] was 0.72 and 0.653; in [16], 2.51 and 2.94; in test [17], 0.289 and 0.612; in [18], 0.998 and 1.34; in test [19] it was -1.32 and -0.528; in test [20], 0.201 and 1.18. Moreover, the z-score in test [2] is -3.76 and -2.08. Further, in test [12], the composite Z-score was 0.392 (inactive) and -0.26 (inactive).

Take `COC(=O)C1=C(C)N(Cc2ccccc2)C2=C(C(=O)c3ccccc3)[C@H](c3ccccc3)[C@@](O)(C(=O)OC)C(=O)N2[C@@H]1c1ccccc1`: the composite z-score in [1] was 1.15 and 0.774; in test [3], 0.32 and 0.577; in [4] it was 0.046 and -0.136; in test [5], -0.373 and -0.51; in [6], -0.176 and -0.1; in [7], -0.137 and -0.0626. Further, the composite z-score in [8] was -0.31 and 0.0197; in [9], 0.202 and 0.17; in test [10], -0.115 and -0.0752; in [11], 0.388 and 0.0897; in test [13], 0.177 and -0.0265; in [14], 0.0929 and -0.171. The composite z-score is 0.0303 and -0.0063 in test [15]; -0.224 and 0.306 in test [16]; 0.0568 and 0.016 in [17]; 0.928 and 0.821 in test [18]; 0.275 and 0.455 in [19]; 0.914 and 0.37 in test [20]. Moreover, in test [2], the z-score is -2.05 and 0.964. Also, in test [12], the composite Z-score is -0.174 (inactive) and -0.441 (inactive).

For `C[N+](C)(C)CCCCNC(=O)[C@H]1C[C@H]2C(=O)N[C@@H](CCCC[N+](C)(C)C)C(=O)N2[C@H]1c1cccc(OCCO)c1`, the composite z-score in [1] was -0.779 and 0.569; in [3] it was 1.36 and 1.28; in test [4], -1.49 and -0.367; in [5], -0.691 and -0.325; in test [6] it was -0.127 and -0.0512; in [7], 0.0948 and 0.395. The composite z-score in test [8] is -0.249 and -0.234; in test [9] it was 1.89 and 2.53; in test [10], -0.559 and 0.47; in test [11], -0.741 and -0.3; in test [13] it was 0.0533 and 0.245; in [14], -0.0974 and -0.131. The composite z-score in test [15] was 0.851 and 0.463; in test [16] it was 1.38 and 1.49; in test [17], 0.848 and 0.953; in test [18], 0.25 and 1.32; in [19], 1.17 and 1.53; in [20], 0.744 and 1.05. For the same compound, the z-score in test [2] is -1.34 and -0.59. Moreover, the composite Z-score in [12] is 2.4 (inactive) and 1.3 (inactive).

The record behind these values is PubChem BioAssay.
